Where “and” joins values, the source holds several entries; their conditions need not be identical. Equal values may be shown once. Among all 16,000 compounds or so, about 2,600 (16%) were called active. Not shown: some 20% with an inconclusive outcome. The list is a sample of the results. Unmarked numbers belong to inactive results. The call rests on the fitted dose curve; in most records, active means well fitted curve in the direction sought with a large enough effect; inconclusive means small, poorly fitted or top-dose-only effect, or effect the other way; inactive means no such curve, though single readings can be large or run the other way.

One may read the AC50 as the midpoint of the concentration-response curve, whichever way the signal moves.
On the % scale 0 is the no-effect control and ±100 the full control effect.

In this assay the target is Cytochrome P450 2D6 (Homo sapiens) (UniProt P10635). Nature of the assay: Cytochrome panel assay with activity outcomes. The following applies: recombinant CYP, pro-luciferin dealkylation, luminescence, p450-cyp2d6; series mostly up to 57.1 µM.
Cytochrome P450 2D6 (Homo sapiens), sequence (P10635 whole entry, looked up): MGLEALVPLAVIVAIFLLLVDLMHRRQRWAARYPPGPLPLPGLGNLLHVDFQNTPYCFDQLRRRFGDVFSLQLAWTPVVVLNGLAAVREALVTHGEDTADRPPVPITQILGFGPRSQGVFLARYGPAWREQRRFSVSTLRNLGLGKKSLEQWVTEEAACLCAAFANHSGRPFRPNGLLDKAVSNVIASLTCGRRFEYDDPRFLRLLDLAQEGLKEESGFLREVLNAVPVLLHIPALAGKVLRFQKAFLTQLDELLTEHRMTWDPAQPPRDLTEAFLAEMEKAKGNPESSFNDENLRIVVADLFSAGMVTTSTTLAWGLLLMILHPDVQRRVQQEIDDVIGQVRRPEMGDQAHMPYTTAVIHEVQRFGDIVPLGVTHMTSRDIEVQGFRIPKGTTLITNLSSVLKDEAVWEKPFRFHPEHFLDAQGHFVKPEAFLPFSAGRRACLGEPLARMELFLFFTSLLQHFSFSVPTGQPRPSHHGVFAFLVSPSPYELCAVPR
On to `CCN(c1ccc(NC(=O)COC(=O)c2ccc3ccccc3n2)cc1)C(C)C`, for which the AC50 result was “inactive”.
Still for that read-out and setting: as for `COc1ccc(C2C(C#N)=C(N)OC3=C2C(=O)CC(C)(C)C3)c([N+](=O)[O-])c1OC` (stereo not given), the entry is “inactive”.
As for `Cc1cccc(Nc2ccccc2C(=O)O)c1C`, the AC50 entry was “inactive”.
For the compound `O=C(C/C=N/OCc1ccc(F)cc1Cl)c1cnc(-c2ccccc2)s1`, the AC50 entry is “inactive”.
Regarding `Cc1nc(CN2CCCCC2)c(O)c(=O)[nH]1`, the activity, negative = inhibition was -19.7% [at 11.4 µM].
As for `Cc1cc(Nc2ccc(Cl)cc2)nc(N)n1`, the AC50 entry was “inactive”.
Same read-out and setting: in the case of `Cc1ccc(C)c(Cn2cnc3c(cnn3C(C)(C)C)c2=O)c1` it was “inactive”; in that of `CS(=O)(=O)N1CCC2(CC1)CN(Cc1nccs1)C2`, “inactive”; in that of `CS(=O)(=O)N(Cc1cc2ccccc2[nH]c1=O)C1CCCCC1`, “inactive”.
Take `O=C(CCN1C(=O)C2C3C=CC(C3)C2C1=O)Nc1c(F)cccc1F` (stereo not given): the AC50 entry is “inactive”.
On the same count and under the same terms, as for `COc1ccc(Oc2ncc3ncc(=O)n(C4CC4)c3n2)cc1`, the entry is “inactive”; as for `CCc1cc(C(=O)NNC(=S)NCC2CCCO2)cs1` (stereo not given), “inactive”; as for `FC(F)(F)c1ccccc1-c1nc(Nc2ccncc2)c2ccccc2n1`, 25.1 µM (active).
Consider `CCC/C=C(\CCC)C(NS(=O)(=O)c1cccs1)c1ccc(C(=O)OC)cc1` (stereo not given), for which the concentration at half-maximal activity (AC50) was 6.31 µM (active).
For the compound `COc1cc(CNCCc2ccccc2)ccc1OCC(=O)NC(C)(C)C`, the AC50 was 3.16 µM (active).
Consider `O=C(Oc1ccccc1N1C(=O)C2CCCCC2C1=O)c1ccccc1` (stereo not given), for which the AC50 entry is “inactive”.
With `CCC(C(=O)N1CCOCC1)n1c(C(=O)OC)cc2occc21` (stereo not given), the AC50 result was “inactive”.
With `CCC(=O)Nc1cc2c(cc1C(=O)c1ccccc1)OCCO2`, the AC50 entry was “inactive”.
As for `CCSc1ncnc2c1sc1nc(-c3ccco3)c3c(c12)CC(C)(C)OC3`, the AC50 result was “inactive”.
`COc1ccc2c(c1[N+](=O)[O-])CCC/C2=N/OC(=O)c1ccccc1SC`: the AC50 entry was “inactive”.
With `O=C(NCC1CCCO1)c1ccc2c(=O)n(Cc3ccco3)c(SCC(=O)N3CCCC3)nc2c1` (stereo not given), the AC50 result was “inactive”.
In the case of `N#CCCn1c(=O)c(-c2cccs2)nc2cnc(Oc3cccc(Cl)c3)nc21`, the AC50 result was “inactive”.
Turning to `COc1cccc(Nc2ncc3nc(-c4cccs4)c(=O)n(CCC#N)c3n2)c1`, the AC50 entry is “inactive”.
As for `O=c1cnc2cnc(N3CCOCC3)nc2n1Cc1ccc(F)cc1`, the AC50 entry is “inactive”.
Regarding `COc1ccc(C(=O)N2CCC3(CC2)CN(C(=O)Nc2ccccc2)C3)cc1`, the AC50 entry was “inactive”.
Consider `O=C1c2ccccc2C(=O)N1C[C@]1(C(=O)O)NCCS1(=O)=O`, for which the activity, negative = inhibition is 7.33% [at 11.4 µM].
On to `CC(=O)CC(=O)[C@@]1(O)CC[C@@H]2[C@@H]3C=C(C)C4=CC(=O)CC[C@@H]4[C@H]3CC[C@]21C`, for which the activity, negative = inhibition was 1.91% [at 25.6 µM].
On to `CCOC(=O)CC(=O)CSc1nc(-c2ccccc2)cc(-c2ccc(Cl)cc2)c1C#N`, for which the AC50 result is “inactive”.
`c1csc(CNCCCN2CCOCC2)c1`: the AC50 result was “inactive”.
Regarding `O=S(=O)(c1ccccc1)N1N=C(c2cccs2)CC1c1ccc(Br)cc1` (stereo not given), the AC50 is 1.12 µM (active).
`O=C(O)/C(=C/c1c(C(=O)O)[nH]c2cc(Cl)cc(Cl)c12)c1ccccc1`: the AC50 entry was “inactive”.
For the compound `CCc1ccc(C(=O)COC(=O)C(Cc2ccccc2)NC(=O)C2CCC(C)CC2)cc1` (stereo not given), the AC50 result is “inactive”.
On to `CN1[C@@H]2CC[C@H]1CC(OC(c1ccccc1)c1ccccc1)C2` (stereo not given in full), for which the AC50 was 2 µM (active) and 1.26 µM (active).
As to `CCSc1nnc(NC(=O)COc2ccc3ccccc3c2)s1`, the AC50 entry was “inactive”.
Turning to `Cc1ccc(NC(=O)/C(=C\c2ccc([N+](=O)[O-])cc2)NC(=O)c2ccccc2)cc1`, the AC50 result is “inactive”.
As for `O=C(O)c1ccc(SSc2ccc(C(=O)O)cn2)nc1`, the activity, negative = inhibition is -10.6% [at 11.4 µM].
As to `CCCCCC1=C2CNC(Cc3ccccc3)(C(=O)OC)C=C2C(C)C1=O` (stereo not given), the half-maximal activity concentration (AC50) is 12.6 µM (active).
Turning to `Cc1cccc(C)c1NC(=O)C(NC=O)c1ccccc1Cl` (stereo not given), the AC50 entry is “inactive”.
As to `Cc1cccc(CNc2nc(-c3ccccc3CN(C)C)nc3ccccc23)c1`, the AC50 is 12.6 µM (active).
Consider `O=C(CNC(=O)c1ccco1)OC(C(=O)c1ccccc1)c1ccccc1` (stereo not given), for which the AC50 result was “inactive”.
Regarding `O=C(CNC(=O)c1ccccn1)N/N=C/c1ccccc1`, the AC50 result was “inactive”.
Turning to `O=C1CCCN1CC(O)CS(=O)(=O)c1ccccc1` (stereo not given), the AC50 result was “inactive”.
For the compound `O=C(O)/C=C\C(=O)Nc1cccc2c1-c1ccccc1C2=O`, the activity, negative = inhibition was 10.1% [at 11.4 µM].
On to `COc1cccc(Cn2c(=O)c(-c3ccccc3)nc3cnc(N(C)C)nc32)c1`, for which the AC50 result is “inactive”.
Regarding `Clc1ccccc1C(Nc1cnccn1)Nc1cnccn1`, the activity, negative = inhibition was 10.1% [at 11.4 µM].
`C/C(CC/C(C)=N/O)=N/O`: the activity, negative = inhibition is 8.85% [at 11.4 µM].
Regarding `O=C(NCCc1ccc(Cl)cc1)C1CCN(S(=O)(=O)N2CCC3(CC2)OCCO3)CC1`, the AC50 is 14.1 µM (active).
On to `O=C(c1cc(Br)ccc1O)c1cc(Br)ccc1O`, for which the activity, negative = inhibition was -11.4% [at 11.4 µM].
Regarding `CCC(=O)Nc1nonc1-c1nc2ccccc2n1N(C(=O)CC)C(=O)CC`, the AC50 entry was “inactive”.
`Cc1c(Cl)cccc1Nc1ccccc1C(=O)O`: the activity, negative = inhibition was -2.06% [at 25.6 µM].
Turning to `O=C(O)NCc1ccccc1` (tested in a mixture with another compound), the AC50 is 3.98 µM (active).
Same read-out and setting: as for `N#Cc1cccc(NC(=O)N2CC[C@@]3(CCCN(C(=O)c4ccco4)C3)C2)c1`, the entry is “inactive”; as for `CCNc1ncc2nc(-c3cc(F)cc(F)c3)c(=O)n(CCc3ccccc3)c2n1`, 15.8 µM (active).
With `N[C@@H](CO)C(=O)NNCc1ccc(O)c(O)c1O`, the AC50 result is “inactive”.
Consider `Cc1ccc(NC(=O)CCc2c(C)nc3ncnn3c2C)nc1`, for which the AC50 entry was “inactive”.
For `Cn1cnc([N+](=O)[O-])c1Sc1nc(N)nc2c1ncn2[C@H]1C[C@H](O)[C@@H](CO)O1`, the activity, negative = inhibition was 4.56% [at 11.4 µM].
`Cc1ccc(S(=O)(=O)ON=C2CCN(S(=O)(=O)c3ccccc3)CC2)cc1`: the AC50 result is “inactive”.
`CN(C)c1nc(C#N)nc(N2CCOCC2)n1`: the AC50 result was “inactive”.
On to `O=C(O)c1cc(C(=O)C(=O)c2cc(C(=O)O)c(O)c3ccccc23)c2ccccc2c1O`, for which the activity, negative = inhibition is -0.777% [at 11.4 µM].
In the case of `CC(=O)N1CCC2(CC1)CN(C(=O)Nc1cccc(C#N)c1)C2`, the AC50 entry is “inactive”.
Turning to `CC(C)(S)[C@H](N)C(=O)O`, the activity, negative = inhibition was 14.1% [at 11.4 µM].
Consider `CCCn1c(=O)c2[nH]c(-c3ccccc3)nc2n(CCC)c1=O`, for which the AC50 entry was “inactive”.
For `CC(C)=CC(=O)Nc1nnc(C(C)C)s1`, the AC50 entry is “inactive”.
The same measure, in the same setting: in the case of `CN1CCC(=C2c3ccccc3CCc3sccc32)CC1` it was 1.26 µM (active); in that of `NS(=O)(=O)c1cc2c(cc1Cl)N[C@@H](C(Cl)Cl)NS2(=O)=O`, “inactive”; in that of `CCCCNc1cc(=O)oc2ccccc12`, “inactive”.
As for `O=C1CC(N2CCOCC2)C(=O)N1c1cccc(Cl)c1` (stereo not given), the AC50 entry was “inactive”.
As for `CCc1ccc(CSc2nccn2-c2ccccc2)cc1`, the AC50 was 17.8 µM (active).
In the case of `CCOC(=O)c1cnc2c(cnn2CC)c1NN=C(C)C`, the AC50 entry was “inactive”.
For `O=C1CSc2ccc(C(=O)NCCC3=CCCCC3)cc2N1`, the AC50 entry is “inactive”.
Same read-out and setting: in the case of `O=C(Cn1nnc2ccccc21)N1CCCCC1` it was “inactive”.
`Cc1c(NC(=S)N/N=C/c2ccc(O)cc2)c(=O)n(-c2ccccc2)n1C`: the AC50 entry was “inactive”.
With `FC(F)(F)c1ccc(/C=N/N2CCN(Cc3cccc4ccccc34)CC2)cc1`, the AC50 result is “inactive”.
As to `CCCn1nc2cc(C(=O)NCCCCc3ccccc3)ccc2c1OCC`, the AC50 is 7.94 µM (active).
For `COc1ccc([C@@H]2Sc3ccccc3N(CCN(C)C)C(=O)[C@@H]2OC(C)=O)cc1`, the AC50 result was “inactive”.
For `C/C=C1\C(=O)C[C@@H]2[C@@H]3CCC4=CC(=O)CC[C@@]4(C)[C@H]3CC[C@@]12C`, the AC50 result is “inactive”.
As to `O=C(c1cc(C(F)(F)F)cc(C(F)(F)F)c1)N1CCC[C@@]2(CCN(Cc3ccccc3)C2)C1`, the AC50 was 10 µM (active).
On to `COc1ccc(-c2nc3cnc(N4CCN(C)CC4)nc3n(Cc3ccc(F)cc3)c2=O)cc1`, for which the AC50 result is “inactive”.
For `CCCOC(=O)c1c(NC(=O)/C=C/c2cnn(C)c2C)sc(C(=O)OCC)c1C`, the AC50 result was “inactive”.
For the compound `CC(Sc1nnc(C(C)N(C)C)n1-c1ccc(Cl)cc1)C(=O)Nc1ccc2c(c1)OCO2` (stereo not given), the AC50 was 14.1 µM (active).
For `O=c1c[n+](CCCC[n+]2cc(=O)o[nH]2)[nH]o1`, the activity, negative = inhibition is -2.36% [at 11.4 µM].
With `O=C(Nc1cccc(F)c1)Nc1ccccn1`, the AC50 result was “inactive”.
Consider `Cc1ccc(S(=O)(=O)N2CCN(C(=O)C3COc4ccccc4O3)CC2)cc1C` (stereo not given), for which the AC50 entry is “inactive”.
Regarding `COc1ccc2c(c1OC)C(=O)OC2Nc1ncccc1C` (stereo not given), the AC50 entry is “inactive”.
The same measure, in the same setting: as for `O=C(Nc1ccc(C(=O)Nc2ccc(C(=O)Nc3ccc(S(=O)(=O)O)c4cc(S(=O)(=O)O)cc(S(=O)(=O)O)c34)cc2)cc1)Nc1ccc(C(=O)Nc2ccc(C(=O)Nc3ccc(S(=O)(=O)O)c4cc(S(=O)(=O)O)cc(S(=O)(=O)O)c34)cc2)cc1`, the entry is “inactive”; as for `CC1(C)Cc2c(sc3nc(-c4ccccc4)n(N)c(=O)c23)CO1`, “inactive”.
With `CC(C)(C)C(=O)Nc1nnc(SCC(=O)NCc2cccs2)s1`, the AC50 entry was “inactive”.
Regarding `COc1ccc(Nc2ncc(C(=O)N3CCN(Cc4ccccc4)CC3)c3ccccc23)cc1`, the AC50 result was “inactive”.
On to `Cc1ccc(S(=O)(=O)Nc2ccccc2C=O)cc1`, for which the activity, negative = inhibition was -1.56% [at 11.4 µM].
Turning to `C[C@@H](COc1ccccc1)N(CCCl)Cc1ccccc1`, the AC50 was 0.158 µM (active).
Turning to `S=C(NCc1ccco1)N1CCN(Cc2ccco2)CC1`, the AC50 is 7.94 µM (active).
In the case of `CC1=NN(c2ccccc2)C(=O)/C1=C\N1CC(C)OC(C)C1` (stereo not given), the AC50 result was “inactive”.
With `CC(=O)N1CCC[C@@]2(CCN(c3ccncc3)C2)C1`, the AC50 result is “inactive”.
For the compound `CN(C)c1ncc2nc(-c3ccccc3)c(=O)n(CCC#N)c2n1`, the half-maximal activity concentration (AC50) is 1 µM (active).
Turning to `N=C(N)c1ccccc1`, the AC50 result is “inactive”.
Turning to `CCOc1nc(NCCc2ccc(OC)c(OC)c2)nc(NC(C)(C)CO)n1`, the AC50 entry is “inactive”.
On to `COc1ccc(-n2c(=O)c(-c3ccc(F)c(F)c3)nc3cncnc32)cc1`, for which the AC50 entry was “inactive”.
With `CC(C)=NO[C@@H](C)c1cc(-c2c(C)cc(C)cc2C)no1`, the activity, negative = inhibition was -6.21% [at 11.4 µM].
Regarding `COc1ccccc1-c1nc(N(C)C)c2ccccc2n1`, the AC50 was 3.16 µM (active).
`Cc1c2c(nc3c(C(=O)NC4CCCC4)cnn13)CCCC2`: the AC50 entry was “inactive”.

These data come from PubChem BioAssay AID1851 (National Center for Advancing Translational Sciences (NCATS), 2009).
